This passage reports growth results from PubChem BioAssay (NCI).

Test in all cases: NCI-60 one-dose screen, 48 h (100 = growth as untreated, 0 = no growth, -100 = all killed)
Settings in all cases: 10 µM

For assay [1], the system named is DU-145 prostate.
Assay [2] concerns K-562 leukemia.
Assay [3] has as its system MALME-3M melanoma.
Assay [4] deals with MDA-MB-231 breast.
Assay [5] relates to RXF 393 renal.
The subject of assay [6] is SF-268 CNS.
The test system of assay [7] is SF-295 CNS.
The subject of assay [8] is SF-539 CNS.
Assay [9] concerns M14 melanoma.
The subject of assay [10] is UACC-257 melanoma.

The panel holds about 83,000 compounds, 20% with a hit somewhere; the sample as a whole holds those more often.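 Cell lines were cultured in 96-well plates, exposed to a single compound concentration, and assessed for percent growth 48 hours later.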 A number with no mark means an inactive call. Active and inactive are the calls of the source. How the source made its calls: active means growth percent below 10; inactive means the rest.

Turning to `CC(C(=O)O)(C1CCCCC1)C1(O)CCCCC1` (configuration not stated), the growth in assay [1] was 108%; in [2], 102%; in [3] it was 98.9%; in assay [4], 109%; in assay [5] it was 99.1%; in assay [6] it was 99.2%. Also, the growth is 82.9% in [7], 103% in [8] and 104% in [9].
Take `CC(=O)OCC1OC(OC2=C(CC=C(C)C)C(=O)c3ccccc3C2=O)C(OC(C)=O)C(OC(C)=O)C1OC(C)=O` (configuration not stated): the growth is 57.1% in assay [1]; -47.4% (active) in assay [2]; -36.2% (active) in assay [3]; 6.41% (active) in assay [4]; 61.1% in [5]; 22.7% in [6]. Moreover, the growth in assay [7] was 63.4%; in assay [10] it was 20.6%; in assay [9] it was 46.8%.
Regarding `CC(=O)NCc1cc(C)c(C)cc1C`, the growth is 104% in [1]; 94.2% in assay [2]; 88.7% in [3]; 110% in assay [4]; 103% in assay [5]; 95.7% in assay [6]. The growth in assay [7] is 103%; in assay [8], 102%; in assay [9], 105%.
Consider `C/C(=N\NC(=O)c1ccccc1N)c1ccccc1O`, for which the growth is 45.6% in assay [1]; 34% in assay [2]; 50% in assay [3]; 44.7% in [4]; 74.9% in [5]; 39.3% in assay [6]. Moreover, the growth is 12.8% in assay [7], 32.5% in assay [8] and 38.9% in assay [9].
As to `CCO/C=C1\SC(=S)N(c2cccc(C)c2)C1=O`, the growth was 111% in [1]; 99.5% in assay [2]; 98.4% in assay [3]; 117% in [4]; 105% in [5]; 101% in assay [6]. Further, the values for the growth in [7], in assay [8] and in [9] were 97%, 97.8% and 119%, respectively.
For `COCCCNC(=O)c1nnn2c1nc(N)c1cc(Cl)ccc12`, the growth in assay [1] is 105%; in assay [2], 34.6%; in assay [3] it was 65.1%; in [4], 100%; in [5] it was 103%; in [6] it was 94.1%. In addition, the growth was 91.7% in [7], 94% in assay [8] and 79.3% in [9].
`Cc1ccc(S(=O)(=O)O)c(C)c1`: the growth in assay [1] is 108%; in [2] it was 98.8%; in assay [3], 88.4%; in assay [4], 116%; in assay [5], 117%; in assay [6], 114%. In addition, the growth in assay [8] was 101%; in assay [10] it was 108%; in assay [9], 101%.
Regarding `O=[N+]([O-])c1ccc(CO)cc1`, the growth in [1] is 115%; in assay [2], 93.7%; in assay [3], 99.3%; in assay [4], 95.2%; in assay [5] it was 97.9%; in [6], 107%. For the same molecule, the growth in [7] is 94.4%; in assay [8], 97.9%; in assay [9], 103%.
On to `Nc1ccc(N=Nc2ccc(S(=O)(=O)O)cc2)c2ccccc12`, for which the growth in [1] was 106%; in assay [2], 94.6%; in [3], 83.4%; in assay [4], 87.8%; in assay [5], 101%; in [6] it was 106%. Besides, the results for the growth in assay [7], in assay [8] and in [9] were 99.5%, 103% and 99.1%, respectively.
Turning to `O=C(Cc1ccc(OCc2ccccc2)cc1)NCc1ccc2c(c1)OCO2`, the growth is 84.6% in [1]; 27.6% in [2]; 46.6% in assay [3]; 82.8% in assay [4]; 105% in assay [5]; 68.9% in [6]. Also, the values for the growth in [7], in assay [8] and in assay [9] were -16.6% (active), 93.7% and 61.9%, respectively.
Take `O=C(NCCNC(=O)c1ccc(Cl)cc1Cl)c1ccc(Cl)cc1Cl`: the growth was 114% in assay [1]; 107% in assay [2]; 112% in assay [3]; 91.8% in assay [4]; 95% in [5]; 99.1% in [6]. Further, the growth in assay [7] is 82.7%; in [8], 96.5%; in [9], 105%.
Regarding `COc1cc(CCN=Cc2ccccc2O)c([N+](=O)[O-])cc1OC`, the growth in [1] is 113%; in assay [2], 94.9%; in [3], 89.5%; in [4], 112%; in [5], 111%; in [6], 100%. Moreover, the growth in [7] is 87.4%; in assay [8], 106%; in assay [9] it was 95.6%.
For `Nc1ccccc1SC(CC(=O)c1ccccc1)c1c(Cl)cccc1Cl` (configuration not stated), the growth in assay [1] is 23.9%; in assay [2] it was 12.4%; in assay [3], 77.1%; in [4], 86.6%; in assay [5], 86.8%; in [6], 56%. Further, the growth in assay [7] is 94.2%; in assay [8], 101%; in [9] it was 93%.
As for `OC1OC(COC(c2ccccc2)(c2ccccc2)c2ccccc2)C(O)C(O)C1O` (configuration not stated), the growth in [1] is 107%; in assay [2], 95.4%; in assay [3], 90.6%; in assay [4], 91.9%; in [5], 95.8%; in assay [6] it was 97.7%. Further, the growth in assay [7] is 96.8%; in assay [8], 102%; in assay [9], 105%.
In the case of `O=[N+]([O-])c1ccccc1S(=O)c1ccccc1[N+](=O)[O-]`, the growth in assay [1] was 106%; in [2], 47.9%; in assay [3] it was 90.4%; in assay [4] it was 74%; in assay [5], 111%; in assay [6] it was 88.1%. In addition, the growth in [7] is 79%; in assay [8], 113%; in assay [9], 95.9%.
Take `c1ccc(Sc2ccccc2)cc1`: the growth is 105% in assay [1]; 112% in [2]; 94.4% in assay [3]; 109% in assay [4]; 114% in assay [5]; 97% in [6]. Moreover, the results for the growth in assay [8] and in assay [10] were 103% and 88.3%, respectively.
As for `CCOC(=O)c1coc(C(=O)OCC)c1C(=O)OCC`, the growth in assay [1] is 116%; in assay [2], 112%; in [3] it was 116%; in [4], 107%; in assay [5] it was 123%; in assay [6] it was 105%. Besides, the growth in [7] was 102%; in assay [10] it was 112%; in assay [9], 120%.
